Most compounds without a hit are left out; they make up all but 2.5% or so of the library.
Cruzain noTriton = blocks cruzain activity in detergent-free assay; hit rate 2.3% among 200,000; AID 1476; purified cruzain, Z-FR-AMC fluorescence, no detergent; P25779; Potency, µM, for the others: max response, negative = inhibition, most hits filed as inhibitors;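 also: plate controls were enzyme without inhibitor for no effect and buffer without enzyme for full effect; nearly all actives have a fitted effect of over 40% in size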
Target sequence (P25779 123-467 limits assumed): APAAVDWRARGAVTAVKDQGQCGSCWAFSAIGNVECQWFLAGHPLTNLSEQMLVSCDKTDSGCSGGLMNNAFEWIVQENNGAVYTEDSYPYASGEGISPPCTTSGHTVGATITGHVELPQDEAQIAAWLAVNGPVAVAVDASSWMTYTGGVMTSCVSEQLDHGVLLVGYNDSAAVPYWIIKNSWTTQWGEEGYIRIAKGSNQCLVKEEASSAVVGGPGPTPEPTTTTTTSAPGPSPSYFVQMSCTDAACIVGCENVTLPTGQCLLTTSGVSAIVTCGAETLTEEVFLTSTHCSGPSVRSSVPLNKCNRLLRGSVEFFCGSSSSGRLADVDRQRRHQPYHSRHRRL
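Detergent-free condition (0.00005% Triton X-100) in acetate buffer pH 5.5 with DTT. 1.5 nM enzyme and compound were pre-mixed 15 min, then 2 uM Z-FR-AMC substrate added; reaction progress from fluorescence change between first and third reads (60 s).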
Cruzain inh Det = blocks cruzain activity in presence of Triton detergent; hit rate 0.43% among 200,000; purified cruzain, Z-FR-AMC fluorescence, 0.01% Triton; Potency, µM, for the others: max response, negative = inhibition, most hits filed as inhibitors; P25779;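 also: plate controls were neutral wells for no effect and buffer without enzyme for full effect; nearly all actives have a fitted effect of over 40% in size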
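Steps: dispense cruzain (1.5 nM final) in acetate buffer pH 5.5 with DTT and 0.01% Triton X-100; pin-transfer compounds; incubate 15 min RT; add Z-FR-AMC (2 uM final); read fluorescence every 30 s, using the 60 s intensity change.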
* = called active by the depositor; ? = inconclusive. Calls follow the shape of the dose curve; as a rule, active = well fitted curve in the direction sought with a large enough effect; inconclusive = small, poorly fitted or top-dose-only effect, or another doubt; inactive = no such curve, though single readings can be large; an effect the other way counts as inactive or inconclusive. Potency is read from the fitted curve at half-maximal effect.

SMILES | Cruzain noTriton | Cruzain inh Det
COc1cc(/C=C(\C#N)c2nc3ccc(C)cc3[nH]2)ccc1OC(C)C | 3.7% | -0.6%
Cn1c(NC(=S)Nc2ccccc2)nc2ccccc21 | ? | 0.6%
CC1=C(C(=O)OCc2ccc3c(c2)OCO3)C(c2ccccc2)NC(=O)N1 (configuration not stated) | -5.7% | -3.8%
O=C(/C=C/c1cccs1)N1CCOCC1 | 6.31µM* | -5.9%
CSc1cc2c(cc1C(F)(F)F)N(C(=O)Nc1cccnc1)CC2 | 7.94µM* | 0.7%
COc1cc(C(=O)NCc2nc(-c3ccc(Cl)cc3)no2)cc(OC)c1OC | -7.0% | -4.2%
Nc1nnc(CC(=O)N/N=C/c2ccc(-c3ccccc3Cl)o2)s1 | -14.8% | -16.0%
CC(C)C(C(=O)Nc1nccs1)c1ccccc1 (configuration not stated) | 6.6% | 0.8%
Cc1c(C)n(Cc2ccc(F)cc2)c2ccc(C(=O)N3CCN(c4ccc(Cl)cc4)CC3)cc12 | 7.94µM* | 1.7%
O=C(O)c1ccc(/C=N/NC(=O)c2cc(-c3cccs3)nc3ccccc23)cc1 | 12.7% | -10.2%
COc1ccc(NC(=O)CC2C(=O)N(c3ccc(C)cc3)C(=O)N2CCc2ccccc2)cc1 (configuration not stated) | -4.6% | -5.4%
CC(C)c1ccc(NC(=O)Cn2nnc(C(=O)NCc3cccs3)c2N)cc1 | -7.5% | 0.3%
Cc1cc(C)cc(NC(=O)CSc2nc3c(oc4ccccc43)c(=O)n2-c2ccccc2F)c1 | 20µM* | -1.3%
COc1cccc(N2CCN(CC(=O)Nc3nnc(-c4ccccc4)s3)CC2)c1 | 25.1µM* | -2.2%
N#Cc1ccccc1Cn1c(=O)n(CCCCC(=O)NCc2ccc3c(c2)OCO3)c(=O)c2ccccc21 | 1.3% | -1.8%
Cc1ccccc1Nc1sc(C(=O)c2ccc(F)cc2)c(N)c1C(=O)NCCc1ccccc1 | ? | -3.6%
O=C1C(Nc2ccccc2)=C(N2CCCCC2)C(=O)c2ccccc21 | -21.9% | -12.3%
Cc1c(C)n(Cc2ccccc2)c2ccc(C(=O)NCc3ccccc3F)cc12 | ? | 0.8%
Cc1ccc(NC(=O)COC(=O)Cn2nc(C)c([N+](=O)[O-])c2C)c([N+](=O)[O-])c1 | 6.3% | -2.2%
O=C(CSc1nc2ccccc2nc1Cc1ccccc1)NCc1ccccc1Cl | 9.4% | 2.9%
O=C(Nc1ccccc1)N(Cc1cccs1)c1ccc(F)cc1 | -0.3% | -3.5%
C=CCC(C)(O)c1ccc(OC)cc1 (configuration not stated) | 2.4% | 0.8%
O=S(=O)(NCc1ccccc1)c1ccc2[nH]c3c(c2c1)CCCCC3 | ? | -14.5%
CCC(Oc1ccccc1)C(=O)Nc1cc(-c2ccccc2F)nn1-c1ccccc1 (configuration not stated) | -10.6% | 2.5%
Cc1ccc(NC(=O)c2c(C(=O)Nc3ccccc3)sc3nc(C)cc(=O)n23)c(C)c1 | ? | -2.9%
SMILES | Cruzain noTriton | Cruzain inh Det
COc1cccc(C(=O)c2sc(Nc3ccc(C)cc3C)c(S(=O)(=O)c3ccccc3)c2N)c1 | 7.94µM* | -4.4%
O=C(NN1C(=O)c2cc(Br)ccc2NC1c1cc(Br)cc(Br)c1O)c1ccncc1 (configuration not stated) | 10µM* | -10.5%
CCOc1ccc2nc(NC(=O)Nc3ccccc3)sc2c1 | ? | 3.9%
CCc1ccc(OCC(=O)Nc2c(C(=O)c3ccccc3)oc3ccccc23)cc1 | -1.0% | -0.3%
C(=Nc1ccc2c(c1)Cc1ccccc1-2)c1ccccn1 | -10.2% | 0.1%
COc1ccc(OC)c(C(=O)CN2CCN(S(=O)(=O)c3ccc(Br)cc3)CC2)c1 | 25.1µM* | 1.9%
Cc1ccc(C)c(N2CCN(S(=O)(=O)c3cc(C(=O)Nc4cc(Cl)cc(Cl)c4)ccc3F)CC2)c1 | -11.6% | 0.5%
CCOc1cc(/C=N/NC(N)=O)cc(Br)c1OCC(=O)Nc1ccccc1C | ? | -8.0%
Cc1ccc2scc(N3CCN(c4ccccc4)CC3)c(=O)c2c1 | 1.8% | -5.8%
O=C(Nc1ccc(O)c(-c2nc3ccccc3o2)c1)C1(c2ccc(Br)cc2)CCCC1 | 5.01µM* | 0.3%
CC(C)(C)C1CCc2onc(C(=O)Nc3cccc(O)c3)c2C1 (configuration not stated) | 5.3% | -0.4%
CCN(CC)c1ccc(/C=N/N=C(c2ccccc2)c2ccccc2)c(O)c1 | 25.1µM* | -5.3%
CC(=O)c1ccc(-c2nc3ccccc3n2C)o1 | 15.8µM* | -27.4%
CCC(C)NC(=O)c1sc2nc3n(c(=O)c2c1C)CCC3 (configuration not stated) | 29.9% | -4.8%
Cc1cc(-c2nc3cccnc3s2)ccc1NS(=O)(=O)c1ccc2c(c1)OCCO2 | ? | -4.4%
N#CC(C(=O)NC1CCCCC1)c1nc2ccccc2nc1N1CCOCC1 (configuration not stated) | 1.3% | 2.0%
CCCNC(=O)c1ccc(-c2nc(CS(=O)(=O)c3ccc(C)cc3)c(C)o2)cc1 | 0.3% | -0.7%
CC(C)c1cc(-c2nc(-c3ccc(Cl)cc3)no2)n[nH]1 | 9.8% | -11.5%
CCCCCC(=O)Nc1nc(C)c(-c2csc(Nc3ccccc3OC)n2)s1 | 12.6µM* | -2.0%
CCCCn1c(=O)c(C(=O)c2ccccc2)nc2ccccc21 | 6.7% | -4.4%
O=C(NC(Nc1ncc(S(=O)(=O)c2ccc([N+](=O)[O-])cc2)s1)(C(F)(F)F)C(F)(F)F)c1ccc(Cl)cc1 | 3.3% | -8.8%
Cc1cc(C)c(NC(=O)CSc2nc(=O)n(Cc3ccco3)c3c2CCC3)c(C)c1 | -14.8% | -2.4%
Cc1ccc(C)c(NC(=O)CSc2ncc(S(=O)(=O)c3ccc(C)c(Cl)c3)c(=O)[nH]2)c1 | 49.0% | -11.0%
CCOc1ccc(NC(=O)COC(=O)c2ccc3c(c2)C(=O)N(CCc2ccccc2)C3=O)cc1 | ? | -2.6%
CC(C)CCN1C(=O)N(c2ccccc2)C(=O)C1CC(=O)Nc1ccc(Cl)cc1 (configuration not stated) | -1.6% | -5.5%
SMILES | Cruzain noTriton | Cruzain inh Det
Oc1cc(CN2COc3ccccc32)c(O)cc1CNC1CCCCC1 | -6.6% | 0.7%
COc1cccc(N=Nc2c(N)[nH]n3c(=O)cc(-c4ccccc4)nc23)c1 | 12.6µM* | 0.1%
COc1cccc2c1Oc1ncccc1N(C(=O)Nc1ccc(F)c(Cl)c1)C2 | 23.2% | -0.6%
Cc1ccc(NC(=S)c2nc3ccccc3[nH]2)c(C)c1 | -23.9% | -7.5%
CCOc1ccc(CNC(=O)c2ccc3c(c2)c(C)c(C)n3Cc2ccc(Cl)cc2)cc1 | 10µM* | 2.4%
O=C(COC(=O)CNC(=O)c1cccc([N+](=O)[O-])c1)Nc1nc2ccccc2s1 | ? | -26.2%
O=S(=O)(Nc1nc2ccccc2nc1Nc1ccc(N2CCOCC2)cc1)c1cc(Cl)ccc1Cl | 20µM* | -9.0%
CC(=O)c1cccc(NC(=O)CSc2ncc3c(n2)-c2cc(Cl)ccc2N(Cc2ccccc2)S3(=O)=O)c1 | -14.3% | -2.2%
COc1ccc(C(=O)c2c(N)c(-c3nc(-c4ccc(OC)cc4)cs3)c3ccccn23)cc1 | ? | -2.4%
COC(=O)c1sccc1NC(=S)N1CCN(c2cccc(C)c2C)CC1 | 15.8µM* | -2.1%
CC1CCC(C(=O)NC(C(=O)OCC(=O)c2ccc(Br)cc2)C(C)C)CC1 (configuration not stated) | -22.9% | 14.1µM*
CCc1ccc(NC(=O)CSc2nc3cc(C(=O)OC)ccc3c(=O)n2Cc2ccco2)cc1 | 5.01µM* | 1.3%
N[C@@H](Cn1cc(F)c(=O)[nH]c1=O)C(=O)O | -1.2% | -0.7%
Cc1ccc(-c2nn3c(C)nnc3c3ccccc23)cc1S(=O)(=O)NCC(C)O (configuration not stated) | -3.7% | 1.3%
O=C(CNc1cccc2ccccc12)N/N=C/c1cccc(Oc2ccccc2)c1 | 20µM* | 0.3%
Cn1cccc1/C=C1\C(=O)NC(=O)N(CCC2=CCCCC2)C1=O | 20µM* | -5.5%
